According to the supplement of paper PMC6555819:

Experiments:
Experiment in all cases: PBM binding z-score (relative to random genomic background probes); higher = stronger binding; sequences stand for … in GC…GCGATTGACAGCGTAGAATGAAGG
[1] = test system: PPARg:RXRa DBDmut IVT, anti-RXR (DBD mutation: RXRa K156A/R161A, NR concentration 270 nM, RXRa partner concentration 90 nM)
In short: (§1)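 Ligand-free nuclear receptor dimers were applied to custom Agilent 4×180K protein-binding microarrays whose double-stranded probes carried direct-repeat seeds, single-nucleotide variants, half-site ablations and random human genomic background sequences in 34-nt variable regions. Incubation lasted 1 h. Binding z-scores were computed against the random background probes from regression-normalized fluorescence.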

[2] = test system: PPARg:RXRa IVT, anti-PPARg (NR concentration 270 nM, RXRa partner concentration 90 nM)
In short: as §1

[3] = test system: PPARg DBDmut:RXRa IVT, anti-PPARg (DBD mutation: PPARg1 K132A/R137A, NR concentration 270 nM, RXRa partner concentration 90 nM)
In short: as §1

[4] = test system: PPARg DBDmut IVT, anti-PPARg (DBD mutation: PPARg1 K132A/R137A, NR concentration 270 nM)
In short: as §1

[5] = test system: PPARg homodimer (NR concentration 180 nM)
In short: as §1

[6] = test system: PXR:RXRa (NR concentration 270 nM, RXRa partner concentration 90 nM)
In short: as §1

[7] = test system: PXR homodimer (NR concentration 270 nM)
In short: as §1

[8] = test system: RARa:RXR (NR concentration 270 nM, RXRa partner concentration 90 nM)
In short: as §1

[9] = test system: RARa homodimer (NR concentration 270 nM)
In short: as §1

[10] = test system: RARb:RXRa (NR concentration 270 nM, RXRa partner concentration 90 nM)
In short: as §1

[11] = test system: RARb homodimer (NR concentration 270 nM)
In short: as §1

[12] = test system: RARg:RXRa (NR concentration 270 nM, RXRa partner concentration 90 nM)
In short: as §1

[13] = test system: RARg homodimer (NR concentration 270 nM)
In short: as §1

[14] = test system: RXRa DBDmut IVT, anti-RXR (DBD mutation: RXRa K156A/R161A, NR concentration 90 nM)
In short: as §1

[15] = test system: RXRa homodimer (NR concentration 180 nM)
In short: as §1

[16] = test system: THRa:RXRa (NR concentration 90 nM, RXRa partner concentration 90 nM)
In short: as §1

[17] = test system: THRa homodimer (NR concentration 90 nM)
In short: as §1

[18] = test system: VDR homodimer (NR concentration 270 nM)
In short: as §1

For CAAACTAGGTCTCCGGAAGGTCAAAGTCCGCATG, the PBM binding z-score [1] was 5.21, the PBM binding z-score [2] was 4.82 and the PBM binding z-score [3] was 0.561. For the same sequence, the PBM binding z-score [4] was 0.489, the PBM binding z-score [5] was 2.44 and the PBM binding z-score [6] was 3.68. It also gave a PBM binding z-score [7] of 1.14, a PBM binding z-score [8] of 3.9 and a PBM binding z-score [9] of 0.122. The PBM binding z-score [10] was 3.23, the PBM binding z-score [11] was 4.17 and the PBM binding z-score [12] was 4.36. It also gave a PBM binding z-score [13] of 3.46, a PBM binding z-score [14] of 0.358 and a PBM binding z-score [15] of 3.68. For the same sequence, the PBM binding z-score [16] was 2.88, the PBM binding z-score [17] was 1.4 and the PBM binding z-score [18] was 1.84.
Sequence CAAACTACGTCAAGAGGTCAAAGTCCGCTTCCCG has a PBM binding z-score [1] of 1.03, a PBM binding z-score [2] of 2.44 and a PBM binding z-score [3] of 1.05. It also gave a PBM binding z-score [4] of 0.608, a PBM binding z-score [5] of 3.36 and a PBM binding z-score [6] of 5.8. For the same sequence, the PBM binding z-score [7] was 3.22, the PBM binding z-score [8] was 6.09 and the PBM binding z-score [9] was 1.56. It also gave a PBM binding z-score [10] of 4.01, a PBM binding z-score [11] of 4.32 and a PBM binding z-score [12] of 5.45. For the same sequence, the PBM binding z-score [13] was 4.73, the PBM binding z-score [14] was 2.5 and the PBM binding z-score [15] was 6.72. For the same sequence, the PBM binding z-score [16] was 3.72, the PBM binding z-score [17] was 1.78 and the PBM binding z-score [18] was 4.48.
ATATGTAAGTTAAGGGTCATTCAGGTTGGTTCGC showed a PBM binding z-score [1] of 1.13, a PBM binding z-score [2] of 3.7 and a PBM binding z-score [3] of 1.79. The PBM binding z-score [4] was 1.39, the PBM binding z-score [5] was 4.41 and the PBM binding z-score [6] was 5.17. For the same sequence, the PBM binding z-score [7] was 2.93, the PBM binding z-score [8] was 4.86 and the PBM binding z-score [9] was 1.97. It also gave a PBM binding z-score [10] of 3.42, a PBM binding z-score [11] of 3.8 and a PBM binding z-score [12] of 3.97. For the same sequence, the PBM binding z-score [13] was 3.2, the PBM binding z-score [14] was 2.13 and the PBM binding z-score [15] was 4.89. The PBM binding z-score [16] was 3.5, the PBM binding z-score [17] was 1.55 and the PBM binding z-score [18] was 4.67.
TCTGCTAGGGCAACGATGGTCAGCTAATCTGCTA was tested, and the PBM binding z-score [1] was 2.18, the PBM binding z-score [2] was 1.59 and the PBM binding z-score [3] was -0.859. It also gave a PBM binding z-score [4] of -1.01, a PBM binding z-score [5] of -1.1 and a PBM binding z-score [6] of -0.375. The PBM binding z-score [7] was -0.975, the PBM binding z-score [8] was -0.218 and the PBM binding z-score [9] was -0.818. The PBM binding z-score [10] was 1.58, the PBM binding z-score [11] was 0.762 and the PBM binding z-score [12] was 0.579. The PBM binding z-score [13] was 0.934, the PBM binding z-score [14] was -0.149 and the PBM binding z-score [15] was -0.0028. For the same sequence, the PBM binding z-score [16] was 0.381, the PBM binding z-score [17] was -0.978 and the PBM binding z-score [18] was -0.735.
Work on CCTTACGGGTCACTCCAAGTTATAGCATCGGAGT yielded a PBM binding z-score [1] of 3.33, a PBM binding z-score [2] of 3.23 and a PBM binding z-score [3] of 0.816. For the same sequence, the PBM binding z-score [4] was 0.0314, the PBM binding z-score [5] was 3.25 and the PBM binding z-score [6] was 2.57. The PBM binding z-score [7] was 0.296, the PBM binding z-score [8] was 3.32 and the PBM binding z-score [9] was 1.47. It also gave a PBM binding z-score [10] of 3.56, a PBM binding z-score [11] of 2.81 and a PBM binding z-score [12] of 4.31. It also gave a PBM binding z-score [13] of 4.69, a PBM binding z-score [14] of 1.81 and a PBM binding z-score [15] of 4.11. The PBM binding z-score [16] was 2.51, the PBM binding z-score [17] was 0.165 and the PBM binding z-score [18] was 1.05.
GCTAGCAGGTCATTTGGGTCACTCAATGACGGGC gave a PBM binding z-score [1] of 3.89, a PBM binding z-score [2] of 4.84 and a PBM binding z-score [3] of 0.133. For the same sequence, the PBM binding z-score [4] was -0.577, the PBM binding z-score [5] was 1.31 and the PBM binding z-score [6] was 3.98. For the same sequence, the PBM binding z-score [7] was 4.92, the PBM binding z-score [8] was 3.92 and the PBM binding z-score [9] was 0.247. The PBM binding z-score [10] was 3.94, the PBM binding z-score [11] was 3.52 and the PBM binding z-score [12] was 4.5. The PBM binding z-score [13] was 4.38, the PBM binding z-score [14] was 2.82 and the PBM binding z-score [15] was 4.23. For the same sequence, the PBM binding z-score [16] was 3.74, the PBM binding z-score [17] was 1.48 and the PBM binding z-score [18] was 3.25.
Sequence CAGCCTTGGTCAGGGCCAGTATAGGAGGAACGTT has a PBM binding z-score [1] of -0.703, a PBM binding z-score [2] of -0.873 and a PBM binding z-score [3] of -1.09. It also gave a PBM binding z-score [4] of -1.73, a PBM binding z-score [5] of -1.21 and a PBM binding z-score [6] of -0.903. It also gave a PBM binding z-score [7] of -0.901, a PBM binding z-score [8] of -0.84 and a PBM binding z-score [9] of -0.916. It also gave a PBM binding z-score [10] of 0.481, a PBM binding z-score [11] of 0.149 and a PBM binding z-score [12] of -0.144. For the same sequence, the PBM binding z-score [13] was 0.23, the PBM binding z-score [14] was -1.06 and the PBM binding z-score [15] was -0.491. The PBM binding z-score [16] was -0.654, the PBM binding z-score [17] was -0.63 and the PBM binding z-score [18] was -0.985.
TCTCGGAGGACACGAAAGTCAGAGCTTTCCAGAG was tested, and the PBM binding z-score [1] was 1.13, the PBM binding z-score [2] was 0.191 and the PBM binding z-score [3] was -0.706. It also gave a PBM binding z-score [4] of -0.594, a PBM binding z-score [5] of -0.882 and a PBM binding z-score [6] of -0.408. The PBM binding z-score [7] was -0.694, the PBM binding z-score [8] was -0.237 and the PBM binding z-score [9] was -0.903. The PBM binding z-score [10] was 1.28, the PBM binding z-score [11] was 0.384 and the PBM binding z-score [12] was 0.378. For the same sequence, the PBM binding z-score [13] was 1.08, the PBM binding z-score [14] was 0.647 and the PBM binding z-score [15] was -0.0691. The PBM binding z-score [16] was 1.21, the PBM binding z-score [17] was 0.236 and the PBM binding z-score [18] was -0.621.
